Source: PubChem BioAssay (EPA / NIEHS)
The source made the active and inactive calls. The calls were made as follows: active = hit-call score of the fitted dose curve at least 0.9, where 1 is the maximum; inactive = score below 0.9.

Key:
Details in all cases: mRNA level, 48 h; actives raise or lower the signal
HGF (gene 3082) = assay: LTEA_HepaRG_HGF: Life Technologies and Expression Analysis (LTEA) Assay for Hepatocyte Growth Facto (HGF) using HepaRG (AID 2283505)
Summary of the method: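 HepaRG, 48 h dosing, 8-pt half-log series from 100 uM in 0.5% DMSO, duplicates. Readout: TaqMan qRT-PCR of HGF mRNA, housekeeping-normalized; bidirectional curve fit vs DMSO baseline.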

[1] = read-out: Insulin Like Growth Factor 1 (IGF1), IGF1 (gene 3479); assay: LTEA_HepaRG_IGF1: Life Technologies and Expression Analysis (LTEA) Assay for Insulin Like Growth Factor 1 (IGF1) using HepaRG (AID 2283506)
Summary of the method: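 HepaRG, plated 48 h, then switched to serum-free induction media; test chemical 8-pt half-log from 100 uM (0.5% DMSO), duplicate, 48 h. Lysis in RLT, TaqMan qRT-PCR, norm. ACTB/GAPDH/POLR2A. Bidirectional fit vs DMSO.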

[2] = read-out: Intercellular Adhesion Molecule 1 (ICAM1), ICAM1 (gene 3383); assay: LTEA_HepaRG_ICAM1: Life Technologies and Expression Analysis (LTEA) Assay for Intercellular Adhesion Molecule 1 (ICAM1) using HepaRG (AID 2283507)
Summary of the method: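 HepaRG, 48 h exposure, 8-pt half-log series from 100 uM, 0.5% DMSO vehicle, duplicates. Readout: TaqMan qRT-PCR mRNA, housekeeping-normalized (ACTB/GAPDH/POLR2A). Bidirectional curve fit vs DMSO baseline.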

[3] = read-out: Insulin-like growth factor-binding protein 1 (IGFBP1), IGFBP1 (gene 3484); assay: LTEA_HepaRG_IGFBP1: Life Technologies and Expression Analysis (LTEA) Assay for Insulin-like growth factor-binding protein 1 (IGFBP1) using HepaRG (AID 2283508)
Summary of the method: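 qRT-PCR mRNA read-out (TaqMan, Fluidigm array), normalised to three housekeeping genes; HepaRG cells, 48 h exposure, 8-pt half-log series from 100 uM, 0.5% DMSO vehicle; bidirectional curve fit vs DMSO baseline.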

[4] = read-out: Interleukin 6 (IL6), IL6 (gene 3569); assay: LTEA_HepaRG_IL6: Life Technologies and Expression Analysis (LTEA) Assay for Interleukin 6 (IL6) using HepaRG (AID 2283509)
Summary of the method: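 HepaRG cells exposed in duplicate for 48 h to eight half-log concentrations, top 100 uM, in 0.5% DMSO serum-free induction medium. mRNA measured by qRT-PCR, normalized to ACTB, GAPDH and POLR2A. Bidirectional fit versus DMSO.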

[5] = read-out: Interleukin 6 Receptor (IL6R), IL6R (gene 3570); assay: LTEA_HepaRG_IL6R: Life Technologies and Expression Analysis (LTEA) Assay for Interleukin 6 Receptor (IL6R) using HepaRG (AID 2283510);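 as to AC50: differentiated human HepaRG liver cells in serum-free induction medium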
Summary of the method: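 Readout is IL6R transcript level by TaqMan qRT-PCR, normalized to three housekeeping genes and fitted bidirectionally against 0.5% DMSO controls. Human HepaRG cells received chemicals for 48 h in serum-free induction medium, highest concentration 100 uM.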

[6] = read-out: Potassium channel subfamily K member 1 (KCNK1), KCNK1 (gene 3775); assay: LTEA_HepaRG_KCNK1: Life Technologies and Expression Analysis (LTEA) Assay for Potassium channel subfamily K member 1 (KCNK1) using HepaRG (AID 2283511)
Summary of the method: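 Differentiated HepaRG cells, 48 h exposure in serum-free induction medium with 0.5% DMSO; 8 concentrations, half-log from 100 uM, duplicate. KCNK1 mRNA by qRT-PCR, normalized to ACTB, GAPDH, POLR2A; bidirectional fit vs DMSO.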

[7] = read-out: Keratin 19 (KRT19), KRT19 (gene 3880); assay: LTEA_HepaRG_KRT19: Life Technologies and Expression Analysis (LTEA) Assay for Keratin 19 (KRT19) using HepaRG (AID 2283512)
Summary of the method: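 HepaRG, 48 h chemical exposure, 8-pt half-log CRC from 100 uM, 0.5% DMSO vehicle, duplicates. Readout: TaqMan qRT-PCR of KRT19 mRNA, housekeeping-normalized (ACTB/GAPDH/POLR2A). Bidirectional fit vs DMSO baseline.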

[8] = read-out: JUN Transcription Factor, JUN (gene 3725); assay: LTEA_HepaRG_JUN: Life Technologies and Expression Analysis (LTEA) Assay for JUN Transcription Factor using HepaRG (AID 2283513)
Summary of the method: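 Cells plated 48 h, medium switched to serum-free induction medium, then dosed 48 h (100 uM top, half-log dilutions, 0.5% DMSO). RNA isolated; JUN measured by qRT-PCR against three housekeeping genes; gain or loss fitted relative to DMSO.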

[9] = read-out: Lipase C (LIPC), LIPC (gene 3990); assay: LTEA_HepaRG_LIPC: Life Technologies and Expression Analysis (LTEA) Assay for Lipase C (LIPC) using HepaRG (AID 2283514)
Summary of the method: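 HepaRG cells, 48 h after plating, treated in duplicate for 48 h in serum-free induction medium over 8 half-log concentrations from 100 uM, 0.5% DMSO. LIPC mRNA by TaqMan qRT-PCR normalized to ACTB/GAPDH/POLR2A; bidirectional fit versus DMSO.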

In the case of OC[C@H]1O[C@@H]2O[C@H]3[C@H](O)[C@@H](O)[C@@H](O[C@H]4[C@H](O)[C@@H](O)[C@@H](O[C@H]5[C@H](O)[C@@H](O)[C@@H](O[C@H]6[C@H](O)[C@@H](O)[C@@H](O[C@H]7[C@H](O)[C@@H](O)[C@@H](O[C@H]1[C@H](O)[C@H]2O)O[C@@H]7CO)O[C@@H]6CO)O[C@@H]5CO)O[C@@H]4CO)O[C@@H]3CO, the outcome (HGF (gene 3082)) is reported as “inactive”, the outcome [1] is reported as “inactive” and the outcome [2] is reported as “inactive”. For the same compound, the outcome [3] was “inactive”, the outcome [4] was “inactive” and the outcome [5] was “inactive”. The outcome [6] was “inactive”, the outcome [7] was “inactive” and the outcome [8] was “inactive”. For the same compound, the outcome [9] was “inactive”.
NC(=O)N(O)[C@@H]1COc2cc(OCc3ccccc3)ccc21 was tested, and the outcome (HGF (gene 3082)) was “inactive”, the outcome [1] was “inactive” and the outcome [2] was “inactive”. For the same compound, the outcome [3] was “inactive”, the outcome [4] was “inactive” and the outcome [5] was “inactive”. For the same compound, the outcome [6] was “inactive”, the outcome [7] was “inactive” and the outcome [8] was “inactive”. For the same compound, the outcome [9] was “inactive”.
In the case of CC(C)c1nnc2ccc(-c3ocnc3-c3cc(F)ccc3F)cn12, the AC50 [1] is reported as 66.1 µM (active), the outcome [2] is reported as “inactive” and the AC50 [3] is reported as 12.8 µM (active). For the same compound, the outcome [4] was “inactive”, the outcome [5] was “inactive” and the outcome [6] was “inactive”. The AC50 [7] was 18.7 µM (active), the outcome [8] was “inactive” and the AC50 [9] was 83.4 µM (active).
With CC1(C)C(=O)N(Cl)C(=O)N1Cl the outcome (HGF (gene 3082)) was “inactive”, the outcome [1] was “inactive” and the outcome [2] was “inactive”. For the same compound, the outcome [3] was “inactive”, the outcome [4] was “inactive” and the outcome [5] was “inactive”. For the same compound, the outcome [6] was “inactive”, the outcome [7] was “inactive” and the outcome [8] was “inactive”. For the same compound, the outcome [9] was “inactive”.
With CCCCCOC(C)=O the outcome (HGF (gene 3082)) was “inactive”, the outcome [1] was “inactive” and the outcome [2] was “inactive”. The outcome [3] was “inactive”, the outcome [4] was “inactive” and the outcome [5] was “inactive”. The outcome [6] was “inactive”, the outcome [7] was “inactive” and the outcome [8] was “inactive”. The outcome [9] was “inactive”.
For NNC(=O)c1ccncc1, the outcome (HGF (gene 3082)) was “inactive”, the outcome [1] was “inactive” and the outcome [2] was “inactive”. For the same compound, the outcome [3] was “inactive”, the outcome [4] was “inactive” and the outcome [5] was “inactive”. The outcome [6] was “inactive”, the outcome [7] was “inactive” and the outcome [8] was “inactive”. For the same compound, the outcome [9] was “inactive”.
With OCC(CO)(CO)CO the outcome (HGF (gene 3082)) was “inactive”, the outcome [1] was “inactive” and the outcome [2] was “inactive”. The outcome [3] was “inactive”, the outcome [4] was “inactive” and the outcome [5] was “inactive”. The outcome [6] was “inactive”, the outcome [7] was “inactive” and the outcome [8] was “inactive”. The outcome [9] was “inactive”.
In the case of CCN(CC)C(=S)SSC(=S)N(CC)CC, the outcome [1] is reported as “inactive”, the outcome [2] is reported as “inactive” and the outcome [3] is reported as “inactive”. For the same compound, the outcome [4] was “inactive”, the outcome [5] was “inactive” and the outcome [6] was “inactive”. For the same compound, the outcome [7] was “inactive”, the outcome [8] was “inactive” and the outcome [9] was “inactive”.
CCc1ccc(O)c(C(C)(C)C)c1 was tested, and the outcome (HGF (gene 3082)) was “inactive”, the outcome [1] was “inactive” and the outcome [2] was “inactive”. The outcome [3] was “inactive”, the outcome [4] was “inactive” and the outcome [5] was “inactive”. For the same compound, the outcome [6] was “inactive”, the outcome [7] was “inactive” and the outcome [8] was “inactive”. The outcome [9] was “inactive”.
With Cc1nccn1-c1ccc(Sc2cccc(C3(C(N)=O)CCOCC3)c2)cc1 the AC50 (HGF (gene 3082)) was 20.6 µM (active), the AC50 [1] was 7.82 µM (active) and the AC50 [2] was 10.7 µM (active). For the same compound, the AC50 [3] was 9.01 µM (active), the outcome [4] was “inactive” and the AC50 [5] was 13.1 µM (active). For the same compound, the outcome [6] was “inactive”, the AC50 [7] was 6.52 µM (active) and the AC50 [8] was 19.4 µM (active). The AC50 [9] was 12.2 µM (active).
For CCCCCCCCCCCCCCCCOS(=O)(=O)O, the outcome (HGF (gene 3082)) was “inactive”, the AC50 [1] was 44.2 µM (active) and the outcome [2] was “inactive”. For the same compound, the outcome [3] was “inactive”, the outcome [4] was “inactive” and the outcome [5] was “inactive”. The outcome [6] was “inactive”, the outcome [7] was “inactive” and the outcome [8] was “inactive”. For the same compound, the outcome [9] was “inactive”.
For c1ccc(C(O[C@@H]2CCCN(CCc3ccc4c(c3)OCO4)C2)c2ccccc2)cc1, the AC50 (HGF (gene 3082)) was 50 µM (active), the AC50 [1] was 58 µM (active) and the AC50 [2] was 85.3 µM (active). The AC50 [3] was 86.9 µM (active), the outcome [4] was “inactive” and the outcome [5] was “inactive”. For the same compound, the outcome [6] was “inactive”, the AC50 [7] was 40.3 µM (active) and the outcome [8] was “inactive”. The AC50 [9] was 76.5 µM (active).
CCCOc1ccc(S(=O)(=O)N2CCN(CC)CC2)cc1-c1nc2c(CC)n(Cc3ccccn3)nc2c(=O)[nH]1 was tested, and the outcome (HGF (gene 3082)) was “inactive”, the AC50 [1] was 14.5 µM (active) and the outcome [2] was “inactive”. For the same compound, the AC50 [3] was 68.3 µM (active), the outcome [4] was “inactive” and the outcome [5] was “inactive”. The outcome [6] was “inactive”, the outcome [7] was “inactive” and the outcome [8] was “inactive”. The outcome [9] was “inactive”.
With CCCCN1C(=O)[C@@H]([C@H](O)C2CCCCC2)NC(=O)C12CCN(Cc1ccc(Oc3ccc(C(=O)O)cc3)cc1)CC2 the AC50 (HGF (gene 3082)) was 9.25 µM (active), the AC50 [1] was 9.61 µM (active) and the AC50 [2] was 2.32 µM (active). The AC50 [3] was 2.45 µM (active), the AC50 [4] was 2.99 µM (active) and the AC50 [5] was 2.65 µM (active). The AC50 [6] was 0.391 µM (active), the outcome [7] was “inactive” and the outcome [8] was “inactive”. For the same compound, the AC50 [9] was 3.67 µM (active).
With CCCCCCOC(=O)CC(CC(=O)OCCCCCC)(OC(=O)CCC)C(=O)OCCCCCC the outcome (HGF (gene 3082)) was “inactive”, the outcome [1] was “inactive” and the outcome [2] was “inactive”. For the same compound, the outcome [3] was “inactive”, the outcome [4] was “inactive” and the outcome [5] was “inactive”. The outcome [6] was “inactive”, the outcome [7] was “inactive” and the outcome [8] was “inactive”. For the same compound, the outcome [9] was “inactive”.
OC(CCl)CCl was tested, and the outcome (HGF (gene 3082)) was “inactive”, the outcome [1] was “inactive” and the outcome [2] was “inactive”. The outcome [3] was “inactive”, the outcome [4] was “inactive” and the outcome [5] was “inactive”. The outcome [6] was “inactive”, the outcome [7] was “inactive” and the outcome [8] was “inactive”. The outcome [9] was “inactive”.
With O=C(O)c1ccc2c(c1)nc(C(=O)NC1CCN(C3CC3)CC1)n2Cc1cc(-c2ccc(Cl)s2)on1 the outcome (HGF (gene 3082)) was “inactive”, the outcome [1] was “inactive” and the outcome [2] was “inactive”. For the same compound, the outcome [3] was “inactive”, the outcome [4] was “inactive” and the outcome [5] was “inactive”. For the same compound, the outcome [6] was “inactive”, the outcome [7] was “inactive” and the outcome [8] was “inactive”. The outcome [9] was “inactive”.
